Our source for the residual activity values is ChEMBL document CHEMBL2218924, “A broad activity screen in support of a chemogenomic map for kinase signalling research and drug discovery” (Biochem J, 2013).

The target of test [1] is T1, Ephrin type-B receptor 1 (Homo sapiens) (UniProt P54762).
T1 sequence (whole entry): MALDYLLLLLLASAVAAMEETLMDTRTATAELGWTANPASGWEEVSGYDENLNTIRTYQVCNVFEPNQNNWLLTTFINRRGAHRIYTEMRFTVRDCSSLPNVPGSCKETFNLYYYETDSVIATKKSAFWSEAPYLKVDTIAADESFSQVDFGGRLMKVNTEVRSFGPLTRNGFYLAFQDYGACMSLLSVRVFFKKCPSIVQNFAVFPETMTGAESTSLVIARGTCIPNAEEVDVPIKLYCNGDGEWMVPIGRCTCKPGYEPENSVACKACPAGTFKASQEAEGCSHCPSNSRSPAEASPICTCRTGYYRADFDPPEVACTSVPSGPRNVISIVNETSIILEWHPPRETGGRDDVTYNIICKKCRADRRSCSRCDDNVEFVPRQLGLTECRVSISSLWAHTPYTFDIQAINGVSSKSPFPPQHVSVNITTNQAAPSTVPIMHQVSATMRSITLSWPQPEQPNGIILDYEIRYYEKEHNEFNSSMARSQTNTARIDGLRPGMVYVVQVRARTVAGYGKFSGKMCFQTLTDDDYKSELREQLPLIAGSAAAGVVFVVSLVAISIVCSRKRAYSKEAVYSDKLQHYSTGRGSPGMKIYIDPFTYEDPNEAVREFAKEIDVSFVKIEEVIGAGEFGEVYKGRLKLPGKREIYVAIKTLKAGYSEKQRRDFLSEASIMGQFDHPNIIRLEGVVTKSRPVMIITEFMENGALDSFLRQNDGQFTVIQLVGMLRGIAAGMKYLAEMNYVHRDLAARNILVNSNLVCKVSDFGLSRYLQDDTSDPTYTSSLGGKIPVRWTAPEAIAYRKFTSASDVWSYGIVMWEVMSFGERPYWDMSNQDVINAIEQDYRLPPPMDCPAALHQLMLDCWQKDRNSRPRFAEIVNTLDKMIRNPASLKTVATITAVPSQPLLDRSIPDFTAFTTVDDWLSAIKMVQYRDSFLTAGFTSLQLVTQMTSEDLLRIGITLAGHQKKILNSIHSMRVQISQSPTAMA
Particulars: at 10 µM; call rule not given here.

In test [2] the target is T2, Ephrin type-B receptor 2 (Homo sapiens) (UniProt P29323).
T2 sequence (whole entry): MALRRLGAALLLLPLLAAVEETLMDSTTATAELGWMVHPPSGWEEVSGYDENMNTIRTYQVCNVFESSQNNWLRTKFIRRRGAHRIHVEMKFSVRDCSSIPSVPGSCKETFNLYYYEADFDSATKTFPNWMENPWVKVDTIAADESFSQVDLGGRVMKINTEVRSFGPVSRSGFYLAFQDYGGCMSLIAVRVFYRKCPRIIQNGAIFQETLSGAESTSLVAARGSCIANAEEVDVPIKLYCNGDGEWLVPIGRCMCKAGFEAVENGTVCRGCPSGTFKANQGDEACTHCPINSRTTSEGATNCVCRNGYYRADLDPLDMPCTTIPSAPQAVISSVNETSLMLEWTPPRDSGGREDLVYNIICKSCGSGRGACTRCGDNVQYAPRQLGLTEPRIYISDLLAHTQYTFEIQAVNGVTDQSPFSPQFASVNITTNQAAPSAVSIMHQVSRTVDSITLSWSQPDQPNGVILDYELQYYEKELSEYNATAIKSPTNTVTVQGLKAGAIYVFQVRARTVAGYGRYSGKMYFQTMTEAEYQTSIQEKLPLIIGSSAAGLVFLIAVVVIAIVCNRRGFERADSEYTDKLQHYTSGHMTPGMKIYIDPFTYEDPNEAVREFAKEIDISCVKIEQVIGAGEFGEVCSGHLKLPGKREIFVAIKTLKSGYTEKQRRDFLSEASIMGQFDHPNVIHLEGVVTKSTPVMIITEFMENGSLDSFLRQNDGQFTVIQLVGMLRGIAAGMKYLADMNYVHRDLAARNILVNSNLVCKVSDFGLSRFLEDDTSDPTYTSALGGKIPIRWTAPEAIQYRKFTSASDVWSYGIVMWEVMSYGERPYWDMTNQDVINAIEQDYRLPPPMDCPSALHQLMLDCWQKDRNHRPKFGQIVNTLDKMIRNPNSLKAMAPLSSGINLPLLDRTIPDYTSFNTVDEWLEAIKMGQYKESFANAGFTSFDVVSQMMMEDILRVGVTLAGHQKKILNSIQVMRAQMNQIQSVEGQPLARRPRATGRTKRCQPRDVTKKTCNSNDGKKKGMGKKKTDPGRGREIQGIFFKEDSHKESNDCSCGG
Particulars: at 1 µM.

In test [3] the target is T2, Ephrin type-B receptor 2 (Homo sapiens). As to conditions: at 10 µM.
Test [4] deals with T3, Ephrin type-B receptor 3 (Homo sapiens) (UniProt P54753).
T3 sequence (whole entry): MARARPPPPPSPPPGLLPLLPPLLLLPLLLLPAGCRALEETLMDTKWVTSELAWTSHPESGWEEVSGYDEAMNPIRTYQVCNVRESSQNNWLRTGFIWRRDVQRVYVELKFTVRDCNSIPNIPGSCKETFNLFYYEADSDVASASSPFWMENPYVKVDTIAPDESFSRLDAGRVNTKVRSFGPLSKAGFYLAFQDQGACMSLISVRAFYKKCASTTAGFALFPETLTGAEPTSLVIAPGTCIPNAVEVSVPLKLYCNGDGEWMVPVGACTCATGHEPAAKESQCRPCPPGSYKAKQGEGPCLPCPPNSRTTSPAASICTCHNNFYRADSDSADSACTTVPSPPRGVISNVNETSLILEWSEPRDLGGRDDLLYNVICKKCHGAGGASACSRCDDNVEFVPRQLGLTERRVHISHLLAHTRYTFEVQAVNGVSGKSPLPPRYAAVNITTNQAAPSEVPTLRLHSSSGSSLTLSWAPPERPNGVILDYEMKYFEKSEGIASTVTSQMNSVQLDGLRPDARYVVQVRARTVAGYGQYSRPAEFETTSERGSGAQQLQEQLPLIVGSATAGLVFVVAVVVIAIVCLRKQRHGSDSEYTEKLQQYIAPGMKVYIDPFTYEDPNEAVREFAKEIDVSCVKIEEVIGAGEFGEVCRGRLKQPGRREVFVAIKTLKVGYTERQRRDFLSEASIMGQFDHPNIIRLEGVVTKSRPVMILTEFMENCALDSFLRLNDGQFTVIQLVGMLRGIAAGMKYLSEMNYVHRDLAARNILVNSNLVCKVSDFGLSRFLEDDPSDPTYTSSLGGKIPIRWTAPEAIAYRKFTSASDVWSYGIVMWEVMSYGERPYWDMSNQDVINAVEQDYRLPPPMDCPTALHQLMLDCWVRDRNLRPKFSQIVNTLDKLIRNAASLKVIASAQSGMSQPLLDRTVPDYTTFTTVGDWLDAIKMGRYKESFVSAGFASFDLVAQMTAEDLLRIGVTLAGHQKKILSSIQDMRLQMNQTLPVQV
Particulars: at 1 µM.

Test [5] addresses T4, Ephrin type-B receptor 4 (Homo sapiens) (UniProt P54760).
T4 sequence (whole entry): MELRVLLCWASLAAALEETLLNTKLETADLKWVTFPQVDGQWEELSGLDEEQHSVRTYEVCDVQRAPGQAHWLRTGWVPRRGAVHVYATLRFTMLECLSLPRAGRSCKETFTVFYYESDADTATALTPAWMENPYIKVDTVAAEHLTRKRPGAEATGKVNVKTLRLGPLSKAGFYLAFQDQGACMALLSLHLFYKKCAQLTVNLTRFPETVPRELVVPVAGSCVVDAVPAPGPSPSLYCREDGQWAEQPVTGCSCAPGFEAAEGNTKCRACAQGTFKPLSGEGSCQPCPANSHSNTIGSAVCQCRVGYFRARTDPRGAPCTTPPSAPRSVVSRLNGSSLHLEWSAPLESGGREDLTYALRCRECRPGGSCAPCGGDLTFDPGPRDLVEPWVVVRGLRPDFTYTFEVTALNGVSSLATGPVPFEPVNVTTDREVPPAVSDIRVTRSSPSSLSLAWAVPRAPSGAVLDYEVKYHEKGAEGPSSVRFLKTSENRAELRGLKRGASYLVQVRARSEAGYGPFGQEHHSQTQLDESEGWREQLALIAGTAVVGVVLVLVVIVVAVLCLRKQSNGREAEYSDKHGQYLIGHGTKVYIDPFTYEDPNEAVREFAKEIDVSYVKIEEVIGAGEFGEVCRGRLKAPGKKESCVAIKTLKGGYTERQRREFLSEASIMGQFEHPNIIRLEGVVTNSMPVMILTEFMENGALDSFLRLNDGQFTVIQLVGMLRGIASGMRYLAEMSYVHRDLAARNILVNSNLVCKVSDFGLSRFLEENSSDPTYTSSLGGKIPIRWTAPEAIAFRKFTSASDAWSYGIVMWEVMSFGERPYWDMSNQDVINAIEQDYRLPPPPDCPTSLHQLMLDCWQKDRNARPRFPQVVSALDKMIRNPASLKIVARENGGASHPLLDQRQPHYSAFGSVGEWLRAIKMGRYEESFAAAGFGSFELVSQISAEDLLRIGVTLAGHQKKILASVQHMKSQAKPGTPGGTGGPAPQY
Particulars: at 1 µM.

The target of test [6] is T4, Ephrin type-B receptor 4 (Homo sapiens). As to conditions: at 10 µM.
Test [7] addresses Receptor tyrosine-protein kinase erbB-4 (Homo sapiens) (UniProt Q15303). As to conditions: at 1 µM.
The target is the same in test [8]. Particulars: at 10 µM.
Test [9] deals with Focal adhesion kinase 1 (Homo sapiens) (UniProt Q05397). Particulars: at 1 µM.
Test [10] concerns the target T3, Ephrin type-B receptor 3 (Homo sapiens). Particulars: at 10 µM.

For orientation: residual activity means the signal under treatment as a percentage of the control signal.

Chain of Receptor tyrosine-protein kinase erbB-4 (Homo sapiens) (Q15303 whole entry): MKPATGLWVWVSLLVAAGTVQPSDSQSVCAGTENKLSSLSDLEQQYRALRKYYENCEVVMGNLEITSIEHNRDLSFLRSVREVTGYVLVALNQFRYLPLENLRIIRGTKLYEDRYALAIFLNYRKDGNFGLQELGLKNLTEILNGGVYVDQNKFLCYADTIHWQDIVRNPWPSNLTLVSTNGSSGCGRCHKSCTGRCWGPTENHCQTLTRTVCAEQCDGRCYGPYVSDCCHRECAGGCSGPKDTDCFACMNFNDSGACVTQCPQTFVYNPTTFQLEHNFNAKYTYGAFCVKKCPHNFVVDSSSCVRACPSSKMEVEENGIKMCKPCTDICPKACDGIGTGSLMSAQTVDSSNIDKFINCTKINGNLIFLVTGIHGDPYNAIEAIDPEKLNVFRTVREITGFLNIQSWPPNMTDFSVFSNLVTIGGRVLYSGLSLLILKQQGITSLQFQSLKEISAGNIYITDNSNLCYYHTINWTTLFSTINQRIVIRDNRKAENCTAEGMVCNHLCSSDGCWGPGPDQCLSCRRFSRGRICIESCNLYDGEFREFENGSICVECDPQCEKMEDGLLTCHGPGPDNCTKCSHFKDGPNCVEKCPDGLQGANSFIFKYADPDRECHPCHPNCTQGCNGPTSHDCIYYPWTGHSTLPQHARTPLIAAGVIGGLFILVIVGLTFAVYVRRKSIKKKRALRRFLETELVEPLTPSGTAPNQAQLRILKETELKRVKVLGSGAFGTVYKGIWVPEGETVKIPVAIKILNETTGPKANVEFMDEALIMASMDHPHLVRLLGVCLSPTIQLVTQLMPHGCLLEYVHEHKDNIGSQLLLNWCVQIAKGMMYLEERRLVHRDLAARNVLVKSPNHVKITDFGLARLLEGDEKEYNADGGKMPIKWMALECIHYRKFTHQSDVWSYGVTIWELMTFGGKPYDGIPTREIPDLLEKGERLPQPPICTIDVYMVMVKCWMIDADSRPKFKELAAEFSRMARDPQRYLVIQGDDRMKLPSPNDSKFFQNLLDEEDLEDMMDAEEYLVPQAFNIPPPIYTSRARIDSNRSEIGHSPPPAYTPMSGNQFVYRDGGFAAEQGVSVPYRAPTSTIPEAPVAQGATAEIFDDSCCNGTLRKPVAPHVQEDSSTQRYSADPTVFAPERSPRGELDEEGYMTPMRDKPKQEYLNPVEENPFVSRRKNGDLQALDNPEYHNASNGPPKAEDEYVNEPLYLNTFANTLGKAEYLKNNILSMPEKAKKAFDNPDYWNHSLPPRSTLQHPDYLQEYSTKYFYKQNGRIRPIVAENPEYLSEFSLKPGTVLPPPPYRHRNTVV
Chain of Focal adhesion kinase 1 (Homo sapiens) (Q05397 2-1052 limits assumed): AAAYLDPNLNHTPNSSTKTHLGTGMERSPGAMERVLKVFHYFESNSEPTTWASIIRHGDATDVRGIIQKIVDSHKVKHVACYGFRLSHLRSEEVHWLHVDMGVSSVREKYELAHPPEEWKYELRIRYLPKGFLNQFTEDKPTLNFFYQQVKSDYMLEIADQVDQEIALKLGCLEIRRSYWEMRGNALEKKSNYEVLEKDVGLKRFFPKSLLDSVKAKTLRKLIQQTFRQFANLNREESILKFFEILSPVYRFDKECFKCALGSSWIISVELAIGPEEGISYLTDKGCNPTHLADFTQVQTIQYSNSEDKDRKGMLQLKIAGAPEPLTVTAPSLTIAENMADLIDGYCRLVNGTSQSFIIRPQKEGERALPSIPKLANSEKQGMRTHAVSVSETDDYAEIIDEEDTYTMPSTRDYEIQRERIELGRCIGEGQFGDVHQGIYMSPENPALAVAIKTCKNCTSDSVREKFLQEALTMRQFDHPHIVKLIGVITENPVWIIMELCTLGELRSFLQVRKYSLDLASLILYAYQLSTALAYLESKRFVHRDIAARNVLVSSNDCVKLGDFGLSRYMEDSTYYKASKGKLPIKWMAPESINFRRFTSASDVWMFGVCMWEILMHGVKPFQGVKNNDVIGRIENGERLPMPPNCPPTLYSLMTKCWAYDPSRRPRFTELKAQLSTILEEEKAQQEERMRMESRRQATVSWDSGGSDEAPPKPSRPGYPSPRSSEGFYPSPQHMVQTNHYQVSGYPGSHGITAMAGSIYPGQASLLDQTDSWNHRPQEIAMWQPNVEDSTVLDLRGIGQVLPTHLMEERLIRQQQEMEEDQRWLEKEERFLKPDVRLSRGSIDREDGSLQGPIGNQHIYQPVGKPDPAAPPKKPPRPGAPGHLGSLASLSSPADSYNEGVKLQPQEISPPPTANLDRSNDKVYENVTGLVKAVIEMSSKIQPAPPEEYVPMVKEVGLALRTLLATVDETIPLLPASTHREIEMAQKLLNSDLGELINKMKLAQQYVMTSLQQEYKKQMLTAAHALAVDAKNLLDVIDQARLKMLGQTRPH

As to `Cn1nc2c3c(cccc31)C(=O)c1ccccc1-2`, the residual activity in test [1] is 77%; in test [2], 108%; in test [3] it was 109%; in test [4] it was 104% (inactive); in test [5], 87%; in test [6], 83%. The values for the residual activity in [7], in [8] and in [9] were 93%, 90% and 95%, respectively.

With `CNc1cc2c(Nc3cccc(Br)c3)ncnc2cn1`, the residual activity in test [1] was 62%; in [2], 94%; in [3], 62%; in test [4], 95% (inactive); in [10], 120%; in [5], 63%. The residual activity in test [6] was 13%; in test [7] it was 42%; in [8] it was 31%; in test [9], 107%.

With `Ic1cccc(CSc2nnc(-c3ccncc3)o2)c1`, the residual activity in test [1] is 84%; in test [2] it was 106%; in test [3], 109%; in [4], 104% (inactive); in test [10], 101%; in [5], 84%. Also, the residual activity in test [6] came to 84%; in test [7], 94%; in [8], 91%; in test [9] it was 96%.

Turning to `c1ccc(-c2n[nH]c3c2oc2ccccc23)cc1`, the residual activity in [1] is 90%; in test [4], 93% (inactive); in test [10], 100%; in [5], 100%; in [6] it was 116%; in test [7], 90%. Further, the residual activity in test [9] stood at 122%.

Consider `O=c1c2ccccc2[nH]c(=S)n1CCN1CCC(=C(c2ccc(F)cc2)c2ccc(F)cc2)CC1`, for which the residual activity in [1] is 90%; in [4], 112% (inactive); in test [10] it was 107%; in test [5] it was 99%; in test [6], 121%; in [7], 102%. Also, the residual activity in test [8] stood at 66%; in test [9], 135%.

For the compound `O=C(O)c1ccc2c3c1cccc3c(=O)n1c3ccccc3nc21`, the residual activity in test [1] was 98%; in test [2] it was 105%; in [3], 108%; in [4], 98% (inactive); in [10] it was 110%; in [5], 102%. Moreover, the residual activity in [6] is 100%; in test [7], 105%; in test [8], 95%; in test [9], 112%.

Consider `Cc1cc2ncc(-c3ccccc3)nc2cc1C`, for which the residual activity in test [1] was 106%; in [3], 103%; in [4], 106% (inactive); in test [10], 125%; in [7], 99%; in test [8] it was 105%.
